Reference: PubChem BioAssay AID1259343 (VanderVen Lab, College of Veterinary Medicine, Cornell …, 2017)
Among all 6,200 compounds or so, about 2,900 (47%) were called active. No stated cut-off is given here; in the data, active means inhibition above about 50%; inactive means the rest. The set was probably picked from earlier hits. This is one part of the list.

Assay: Mycobacterium tuberculosis growth inhibition, primary screen (AID 1259343)
Conditions: inhibition: at 10 µM, stronger effect = higher value; outcome: 10 uM

Structure (SMILES) | inhibition
C1=CC(c2ccc(C=NNc3ccccn3)s2)CC1 (centres undefined) | -47.3% (inactive)
Cc1ccc(OC(C)C(=O)Nc2ccc3c(c2)CCC3)cc1 (centres undefined) | 1.9% (inactive)
CN(CC(=O)c1cccc(Br)c1)C1CCCCC1 | 13.2% (inactive)
Fc1c(F)c(F)c(N2CCNCC2)c(F)c1F | -14.9% (inactive)
O=S(=O)(NCC1(c2ccccc2)CC1)N1CCCCCC1 | 16.5% (inactive)
CCCc1cc(=O)[nH]c(-n2nc(C)cc2NC(=O)c2ccc3ccccc3c2)n1 | 102% (active)
NC(=NS(=O)(=O)c1ccc(Cl)cc1)c1ccc(Cl)cc1 | 15.6% (inactive)
CNC(=S)Nc1ccc(Oc2ccc(NC(=S)NC)cc2)cc1 | 79.6% (active)
COc1cccc(C=CC(=O)c2ccc(Cl)c(Cl)c2)c1OC | 44.5% (inactive)
Cc1nnc2sc(COc3ccc(Cl)cc3Cl)nn2c1=O | 78.4% (active)
CCOC(=O)C1(CCOc2ccccc2)CCN(Cc2nc(C(C)C)cs2)CC1 | inactive
Cc1ccc(Nc2nc(N3CCN(Cc4ccccc4)CC3)nc3nccnc23)cc1Cl | 19.4% (inactive)
CC1CCCC(NC(=O)c2cc3c(s2)CSC3)C1C (centres undefined) | 55.5% (active)
CCc1cc(=O)[nH]c(-n2nc(C)cc2NC(=O)c2ccccc2SC)n1 | 99.7% (active)
CC(C)c1ccc(C(=O)Nc2nnc(C(C)C)s2)cc1 | 90% (active)
COc1ccc(CC(=O)N2CCC(c3nc(-c4ccc(F)c(F)c4)no3)CC2)cc1 | 51.3% (active)
CC1CCN(C(=O)CSc2nnc(C(C)Oc3ccc(F)cc3)o2)CC1 (centres undefined) | -37.3% (inactive)
CCN(CC)c1ccc(/C=C2\SC(=S)N(Cc3ccccc3)C2=O)c(O)c1 | -15.2% (inactive)
Cc1cc(Cl)ccc1OCc1ccc(C(N)=O)cc1 | 68.2% (active)
O=C1/C(=C/c2csnn2)CCOc2cc(Br)ccc21 | 32.8% (inactive)
CC(N=c1ccccn1C(=O)Nc1ccc(Cl)c(Cl)c1)c1ccco1 (centres undefined) | -3.96% (inactive)
Cc1ccc(Cn2nnc3c(=S)nc[nH]c32)cc1 | 92.2% (active)

Structure (SMILES) | inhibition
Cn1c(Cl)cnc1C1CC(c2cc(Cl)ccc2O)=NN1 (centres undefined) | 101% (active)
COc1ccccc1CNc1nccn(-c2cccc(C)c2)c1=O | 12.8% (inactive)
FC(F)(F)c1nc2n(n1)C(c1ccc(Cl)cc1)C1=C(N2)c2ccccc2OC1 (centres undefined) | inactive
O=C(O)c1cc2cc(Cl)sc2s1 | 37% (inactive)
FC(F)(F)c1nnc(N2CCN(c3ccc(Cl)cc3)CC2)s1 | 18.9% (inactive)
C=CCOc1ccc(-c2ccc(C#N)cc2)cc1 | -10.6% (inactive)
Cc1cccc(-c2ccc(NC(=O)C3CCN(C(=O)CCc4ccncc4)CC3)cc2)c1 | 85% (active)
Cc1cccn2c(=O)nc(SC/C=C/c3ccccc3)nc12 | 7.88% (inactive)
CCCCN(CC)C(=O)c1cc2c(=O)n3cccc(C)c3nc2s1 | 35.8% (inactive)
Cc1cc(C)nc(NN=Cc2cc(Br)cc(Br)c2O)n1 | 102% (active)
Brc1ccc2c(c1)C1CC(c3cccs3)=NN1C(c1cccnc1)O2 (centres undefined) | 97.9% (active)
Cc1ccccc1C1CCCN(C(=O)c2cc(COc3cccc4cnccc34)on2)C1 (centres undefined) | 46.4% (inactive)
Cc1ccc(-c2nnn(Cc3cc(C)on3)n2)cc1 | 57.2% (active)
COc1ccccc1CN(C(=O)Nc1ccccc1Cl)C1CC1 | 78.5% (active)
O=C(NN=Cc1ccco1)c1cc(Br)ccc1O | 98.8% (active)
CCc1c(C)nc(-n2nc(C)cc2NC(=O)c2ccc(OC)cc2OC)[nH]c1=O | -4.11% (inactive)
Cc1ccccc1N=C1NN=C(c2ccccc2F)CS1 | 68.3% (active)
CCNC(=O)CCC(=O)Nc1ccc(OC2CCCC2)c(F)c1 | 92.8% (active)
O=C(CCN1CCCCC1c1cccnc1)Nc1nc2ccccc2s1 (centres undefined) | 35.6% (inactive)
COc1ccnc(NC2CCC(c3ccccc3)CC2)n1 (centres undefined) | 68.9% (active)
O=C(Nc1ccc(-c2cscn2)cc1)C1CCCN(C(=O)Cc2ccccc2F)C1 (centres undefined) | 33.2% (inactive)
Cc1nc(N)sc1N=Nc1cccc2ccccc12 | 4.08% (inactive)

Structure (SMILES) | inhibition
CC1(C)Oc2ccc(NC(=O)c3ccnc(NC4CC4)c3)cc2O1 | -11.8% (inactive)
FC(F)(F)c1cc(-c2ccc(Cl)cc2)nc(-n2cccn2)n1 | 61.6% (active)
Clc1ccccc1-c1nnc(SCc2ccccc2)o1 | 74.3% (active)
O=C(O)CCc1nc2ccccc2oc1=O | 67.4% (active)
COc1ccc(C(N)c2csc(Nc3ccc(C(F)(F)F)cn3)n2)cc1 (centres undefined) | 86.2% (active)
Cn1c(-c2ccccc2)nnc1C(C#N)C(=O)C1CC=CCC1 (centres undefined) | 93.3% (active)
CCCc1ncc(CN2CCC(C(=O)Nc3cccc(-c4cccc(F)c4)c3)CC2)cn1 | inactive
CC(C)n1cc(CN2CCC(C(=O)Nc3cccc(-c4cccc(Cl)c4)c3)CC2)cn1 | 46.3% (inactive)
O=C(NCC1CC1)N1Cc2ccccc2C(c2ccccc2)C1 (centres undefined) | 8.6% (inactive)
O=C(c1ccc(-c2ccccc2)cc1)C1CCCN(C(=O)CSc2ncccn2)C1 (centres undefined) | 9.54% (inactive)
CCCS(=O)(=O)N1CC=C(c2c[nH]c3cc(F)ccc23)CC1 | 88.2% (active)
O=C(CCc1nnc(Cc2ccc(-c3ccccc3)cc2)o1)NC1CCc2ccccc21 (centres undefined) | 62% (active)
O=c1oc2c(c(O)c1-c1ccccc1)-c1ccccc1CC2 | 81% (active)
CCOC(=O)CSc1ncnc2c1nnn2Cc1ccc(F)cc1 | -18.2% (inactive)
CC(=O)Nc1ccc(OCc2cccc(F)c2)c(Cl)c1 | 85.1% (active)
Cc1cc(C)cc(C(=O)Nc2cc(C)nn2-c2nc(C)cc(=O)[nH]2)c1 | 100% (active)
CCOC(=O)Cn1c(=NC(=O)c2cc(C)no2)sc2cccc(F)c21 | 49.7% (inactive)
CN(CC1COc2ccccc2O1)C(=O)CCl (centres undefined) | -21.8% (inactive)
Cc1ccc(C(=O)NC(C)C23CC4CC(CC(C4)C2)C3)s1 (centres undefined) | 93.3% (active)
O=C(Nc1ccc2c(c1)CN(Cc1ccc(-n3cccn3)cc1)CC2)c1ccccn1 | inactive
